Biological target: alpha-synuclein (aSyn) WT (human, UniProt P37840 1-140)
Assay: RNA Bind-n-Seq
Conditions: ssRNA

Binding signal, 46.4 enrichment score:
UGGGGGAUGAGG, UAGGUUGGGGGU, GGAGGUGGUGGA, UUGGGUGGAGGG, UGGCGGGGUGGA, GUGGGGAGGAAG, GGCGGUUGUUGG

Binding signal, 65.9 enrichment score:
GGUGGGUUUGGG

Binding signal, 43.8 enrichment score:
GUGGGGGGGCAU, UGAUGGGGGUGG, UAGGGGUUGUGG, GGUUGGGAGCGG, GGGUGUUGGUUG, GUGGGGGGGGCA, GAGGCGGGAGGG, GCGGGCAGGUGG, AGUGGGGGGGUG, GCGGGAUGGGGG, GUGUGGGGGCAG

Binding signal, 54.6 enrichment score:
GUGGAGAGGUGG

Binding signal, 49.1 enrichment score:
UUGGGCGGGUAG, GGCGGGCGGAGG, AGGGGGGAGCAG, GUGGAUGGCGGG, GGCGAAGGGAGG, AGUGGGUGUGGA

Binding signal, 96 enrichment score:
GGGUGGGCGGGG

Binding signal, 57.4 enrichment score:
GAGGAGGGUGGG

Binding signal, 41.1 enrichment score:
GAGGGGCUGGCG, GGAGGCAGUGGG, GGAGGAAGGGGA, AGGGGAGCUGGG, GGGCUGGGAGUG

From article doi:10.1101/2023.07.10.548322
